An excerpt weighted towards active compounds, which were near 20% of everything screened.
Pf growth 96h = P. falciparum growth inhibition at 96 hours | Potency, µM (doses to about 28.7 µM), for inactives: at the highest dose activity change, negative = inhibition, most hits filed as inhibitors | P. falciparum luciferase reporter growth, 96 h | 320,000 compounds, 6.9% hits | AID 504834; note: potency is the fitted concentration of half-maximal effect; % is set by controls: 0 for no effect and ±100 for the full control effect
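Erythrocytes infected with luciferase-expressing P. falciparum were dispensed at 2% hematocrit and 0.05% parasitemia (final), then incubated with compounds 96 hours at 37 C in 5% CO2. Luminescence after detection reagent addition reported growth.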
HCMV inh = human cytomegalovirus inhibition | 410,000 compounds, 4.5% hits | activity change, negative = inhibition, % at 57.5 µM | HFF cells, HCMV-luciferase reporter, 72 h; stronger effect = lower value; in the data active = activity change below about -60%; inconclusive = no clear call, values can overlap the other calls; inactive = above about -39%; note: % is set by controls: 0 for no effect and ±100 for the full control effect
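HFF cells seeded 16 h at 37C, treated with compounds, infected with luciferase-reporter HCMV at MOI 1 PFU/cell; luciferase read at 72 h post infection, normalized to buffer-only and Salinomycin controls.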
Shiga toxin inh = Shiga toxin inhibition; inhibition, % at 38.7 µM; AID 2315; 290,000 compounds, 9.2% hits; Vero cells, Shiga toxin protein synthesis inhibition reporter; in the data active = inhibition mostly above about 28%, no sharp cut-off; inactive = mostly below about 43%; note: 0% is about no effect
CHX counter = affects cycloheximide protein synthesis inhibition readout, counter-screen; max response, %; cell reporter, cycloheximide protein synthesis inhibition counterscreen; AID 2314; 300,000 compounds, 12% hits; in the data active = max response mostly above about 13%, no sharp cut-off; inactive = mostly below about 14%; note: read at 38.3 µM for the half of the compounds with a filed dose; 0% is about no effect
Pf growth 48h = inhibits P. falciparum growth in the first generation, 48 h | P. falciparum luciferase growth in erythrocytes, 48 h | 310,000 compounds, 5.9% hits | Potency, µM (series often up to 28.7 µM), for inactives: at the highest dose activity change, negative = inhibition, usual class: inhibitors; note: potency is the fitted concentration of half-maximal effect; % is set by controls: 0 for no effect and ±100 for the full control effect
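Compounds are pin-transferred into medium, infected erythrocytes (2% hematocrit, 0.1% parasitemia final) are added, and plates sit one parasite generation at 37 C in 5% CO2. Detection reagent is then added and luminescence measured.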
* = called active by the depositor; ? = inconclusive; nt = not tested or not shown; [ ] = dose if it differs, or a comment. Unless noted, calls come from the whole dose curve; as a rule, active = well fitted inhibition curve with a large enough effect; inconclusive = small, poorly fitted or top-dose-only effect, or another doubt; inactive = no such curve, though single readings can be large or run the other way.

SMILES | Pf growth 96h | HCMV inh | Shiga toxin inh | CHX counter | Pf growth 48h
O=C(Cn1nnc(-c2cc(C(F)(F)F)cc(C(F)(F)F)c2)n1)NNC(=S)Nc1ccc(Cl)cc1 | 0.8% | 17.4 | -14.4 | -1.3 | -14.3%
O=c1/c(=C\c2ccc(F)cc2)sc2n1CCCN=2 | 314.5% | -21.3 | 92.5* | 42.7* | 360.3%
CCOC(=O)c1c(C)[nH]c(C2=NNC(=Nc3cccc(Cl)c3)SC2)c1C | 2.08µM* | nt | 3.6 | -3.4 | 2.08µM*
CCc1nnc(NC(=O)c2ccc(S(=O)(=O)N3CCCCC3)cc2)s1 | -23.1% | -66.4* | 4.9 | 0.2 | 11.0%
Cc1ccccc1CNc1nc(N(C)C)nc2c1cnn2C | nt | -23.7 | nt | nt | nt
CCOc1ccc(-c2[nH]nc3c2C(c2ccc4c(c2)OCO4)C(C#N)=C(N)O3)cc1OC (configuration not stated) | 13.1µM* | 31.7 | 30.9 | 1.5 | -16.4%
CCOC(=O)c1sc(NC(=O)CCN2C(=O)C3CCCCC3C2=O)cc1C (configuration not stated) | ? | -39.5 | nt | nt | 14.7µM*
CCc1nn2c(=O)cc(COC(=O)c3cccc(NC(=O)COc4ccccc4)c3)nc2s1 | nt | 79.0 | nt | nt | nt
NC(=O)c1nnn(Cc2cc(Cl)c(C(=O)c3ccc(Cl)cc3)c(Cl)c2)c1N | nt | -91.2* | nt | nt | nt
Cc1c(Nc2nc3ccccc3nc2NS(=O)(=O)c2ccccc2)c(=O)n(-c2ccccc2)n1C | nt | -26.0 | -3.2 | -0.3 | nt
Cc1ccc(C(=O)NCCc2ccccc2)cc1 | -58.4% | nt | -1.7 | -2.1 | 184.0%
Cc1nnc(N2CCN(c3ccc(Cl)cc3)CC2)c2c1nnn2Cc1ccc(F)cc1 | nt | 23.6 | nt | nt | nt
O=C(NCC1CCCO1)c1ccc(COCC(F)(F)C(F)F)cc1 (configuration not stated) | nt | 21.7 | 26.0 | 19.0* | 33.1%
CCOC(=O)c1csc(Nc2nc3ccc(F)cc3s2)n1 | -3.9% | ? | 22.8* | 20.0* | ?
CC(C)C(=O)Nc1cccc(-c2cn3ccsc3n2)c1 | 6.4% | 42.4 | 14.6 | 14.9 | 44.6%
COc1cccc(Nc2nc(-c3sc(NC(=O)c4ccco4)nc3C)cs2)c1 | 13.1µM* | -12.0 | 34.3 | 6.6 | ?
O=C1C=C(N2CCOCC2)c2ccccc2C1=O | 19.3% | -96.7* | nt | -7.9 | ?
O=C1CCc2cc(S(=O)(=O)NC(C(=O)Nc3cccc(F)c3)c3ccccc3)ccc2N1 (configuration not stated) | nt | 4.0 | nt | nt | nt
Cc1cccc(-n2nnc(C(=O)NCc3ccccc3)c2N)c1 | 30.0% | 40.4 | 29.7 | 12.1* | 18.5%
CCc1nnc(NC(=O)c2ccc(F)c(S(=O)(=O)N3CCCCC3)c2)s1 | 11.7µM* | -34.3 | -5.3 | -1.9 | 8.0%
COc1ccc(/C=N/NC(=O)c2ccn[nH]2)cc1COc1ccc(F)cc1 | 4.8% | -20.1 | 33.0 | 20.6* | ?
Nc1cc2nc3ccccc3oc-2cc1=O | 4.65µM* | -91.2* | 41.6* | 28.1* | 4.65µM*
CCOC(=O)[C@]12Cc3cc(Cl)ccc3[C@H]1N(C(C)C)C(=O)c1ccccc12 | nt | -98.5* | nt | nt | nt
COc1ccc(CNC(=O)CSc2nc3ccc(OC)cc3[nH]2)cc1 | 12.8% | 2.8 | -2.3 | 0.5 | -4.6%
N/C(COc1ccccc1)=N\NC(=O)c1cccnc1Oc1ccccc1 | ? | 55.2 | 3.5 | -0.6 | nt
SMILES | Pf growth 96h | HCMV inh | Shiga toxin inh | CHX counter | Pf growth 48h
COc1ccc(Cn2c(SCc3ccc(C(=O)NCc4ccc(C)cc4)cc3)nc3cccnc32)cc1 | nt | -21.3 | nt | nt | nt
O=C(/C=C/c1ccccc1)NC(=S)NNC(=O)c1ccco1 | 3.0% | 28.9 | 65.4* | 20.4* | 31.1%
COC(=O)c1oc2ccc(Cl)cc2c1-n1cccc1 | -18.5% | -20.0 | 8.3 | -1.2 | 25.4%
COc1ccc(-c2cc3nc4ccccc4n3c(N)c2C#N)cc1 | 19.2% | 0.0 | 56.2* | 29.2* | 19.8%
CCOC(=O)C1=C(CS(=O)(=O)c2ccccc2)NC(=O)NC1c1cc(OC)c(O)c(OC)c1 (configuration not stated) | 2.62µM* | -14.4 | 2.1 | -1.0 | 16.7%
Cn1c(-c2ccccc2)cnc1NCc1ccccc1O | nt | 33.0 | nt | nt | nt
CC1=CC(C)C2COC(c3ccc[n+](C)c3)C1C2C (configuration not stated) | ? | ? | -6.3 | 0.8 | 14.7µM*
Cc1ccc(C)c(SCC(=O)Nc2cccnc2Cl)c1 | ? | -20.0 | -9.8 | 1.8 | 10.4µM*
Nc1c(C(=O)NCc2ccc3c(c2)OCO3)nnn1CC(=O)Nc1ccc(Br)cc1 | 31.4% | ? | 5.3 | -4.0 | -2.0%
N#C/C(=C(/O)c1ccc(-c2cccc([N+](=O)[O-])c2)o1)c1nc2ccccc2s1 | ? | 5.6 | 52.8* | 21.5 | 25.2%
COc1cc(NC(=S)NN2CCN(C)CC2)cc(OC)c1OC | -2.3% | 13.4 | -15.0 | -0.7 | -8.1%
CC(=O)c1ccc(OCCn2cnc3ccccc32)cc1 | 48.3% | 74.0 | 38.2 | 9.2 | 15.7%
COc1cccc(NC(=O)c2cccc(S(=O)(=O)N3CCN(Cc4ccccc4)CC3)c2)c1 | 7.38µM* | -15.2 | nt | nt | ?
O=c1cc(O)c2c(=O)n(Cc3ccccc3)c3ccccc3c2o1 | ? | ? | -20.0 | 1.0 | 8.28µM*
COc1ccc(CNc2ncc(-c3cccc([N+](=O)[O-])c3)n2C)c(OC)c1OC | 4.65µM* | 0.5 | -5.2 | -2.3 | -4.0%
COc1ccc2nc3c(c(-c4ccccc4)c2c1)CCC3 | ? | -6.4 | 8.8 | 12.3 | 12.1%
Cc1ccc(CC(=O)NCCCn2ccnc2)cc1 | 27.9% | -31.3 | -2.5 | -1.1 | 9.6%
CC12CCC(c3nnc(SCC(=O)Nc4cccc5ccccc45)nc31)C2(C)C (configuration not stated) | ? | -5.1 | -2.0 | -3.1 | -7.4%
CCCCOc1ccc(N2C(N)=NC(N)=NC23CCCCC3)cc1 | ? | -32.4 | 7.6 | -1.6 | 10.4µM*
Cc1c(NC(=S)NC(=O)c2sc3ccccc3c2Cl)cccc1C(=O)O | -26.8% | 83.5 | 161.0* | 61.4* | 235.9%
CCOC(=O)N1CCN(c2ccc(S(=O)(=O)N3CCOCC3)cn2)CC1 | nt | -15.3 | nt | nt | nt
CCc1ccc(C(=O)NNC(=O)CCN2CCN(Cc3ccccc3)CC2)cc1 | 38.4% | -17.5 | 11.4 | 8.8 | 2.33µM*
CCN1CCN(C(=O)c2cc(COc3ccc4ncccc4c3)on2)CC1 | 3.2% | -82.2* | -26.0 | -3.0 | -4.4%
CCOC(=O)c1c(NC(=O)CN2CCCCC2)sc2c1CCN(C(=O)OCC)C2 | 5.22µM* | -60.0* | -14.0 | 13.7 | 10.4µM*
COc1c(C)cc(C(=O)C2CCCN(S(=O)(=O)N(C)C)C2)cc1C (configuration not stated) | 2.94µM* | -31.9 | nt | 3.6 | -14.6%
Cc1ccc(OCC(=O)NNC(=O)CSC(=S)N2CCCC2)cc1 | 8.2% | -32.6 | nt | nt | 5.5%
O=C(Nc1ccc(N2CCCC2)c(S(=O)(=O)Nc2cccc(C(F)(F)F)c2)c1)c1cccs1 | 14.7µM* | ? | -9.9 | -1.1 | ?
